Compound activity as filed in PubChem.
Most compounds without a hit are left out; they make up all but 2.6% or so of the library.
GLP1R inv ag: acts as inverse agonist at human GLP-1 receptor; P43220; Potency, µM (top dose mostly 38.3 µM), for the others: at the top dose activity change, negative = inhibition, most hits filed as inhibitors; AID 624417; HEK293 GLP-1R CRE-luciferase, luminescence, 24 h; GLP-1R form is constitutively active; actives 1.6% (n = 410,000); further: on the % scale 0 is the no-effect control and ±100 the full control effect; nearly all actives have a fitted effect of over 55% in size
Target sequence (P43220 whole entry, looked up): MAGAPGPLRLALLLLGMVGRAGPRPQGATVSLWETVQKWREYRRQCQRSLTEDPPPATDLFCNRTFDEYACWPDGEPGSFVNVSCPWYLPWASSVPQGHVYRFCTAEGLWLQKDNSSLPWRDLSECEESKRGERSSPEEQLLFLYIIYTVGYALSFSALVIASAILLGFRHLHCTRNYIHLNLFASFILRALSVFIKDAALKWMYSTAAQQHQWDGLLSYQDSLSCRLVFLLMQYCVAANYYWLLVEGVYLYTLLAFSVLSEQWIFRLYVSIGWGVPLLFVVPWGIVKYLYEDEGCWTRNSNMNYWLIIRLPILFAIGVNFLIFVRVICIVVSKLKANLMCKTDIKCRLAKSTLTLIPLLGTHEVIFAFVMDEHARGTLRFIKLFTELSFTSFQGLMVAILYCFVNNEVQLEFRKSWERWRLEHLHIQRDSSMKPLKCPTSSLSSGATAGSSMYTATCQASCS
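Readout was luciferase luminescence, measured 12 min after detection reagent at room temperature. Beforehand, GLP-1R reporter HEK293 cells had sat 12 h, then received compounds for 24 hr at 37 deg C.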
GLP-1R agonist: GLP-1 receptor (human) agonism; HEK293 GLP-1R CRE-luciferase, luminescence, 4-6 h; cells express a hypersensitive GLP-1R form; Potency, µM (top dose mostly 45.6 µM), without a hit: at the highest dose activation, most hits filed as activators; actives 0.007% (n = 380,000); AID 624172; further: % of control where 0% means no effect
BRCA1 expr act: BRCA1 expression activation | MCF7-BRCA1-FFLuc reporter, luminescence, 48 h; response scale: scaled: vehicle 0%, 10 µM genistein 100% | Potency, µM (doses to about 46.1 µM), for inactives: at the top dose activation, hits mostly activators | actives 1.1% (n = 380,000); further: nearly all actives have a fitted effect of over 80% in size
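First, MCF7-BRCA1-FFLuc cells (2000/well) attach for 2 h; next, compounds are pin-added and incubated 48 h at 37 °C; finally, luciferase reagent is added and luminescence read after 15 min.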
HEK293 tox: cytotoxicity in counter-screen for GLP-1R inverse agonists; HEK293 cAMP-luciferase reporter cells, luminescence, 24 h; Potency, µM (titrated, usually from 38.3 µM), for the others: at the top dose activity change, negative = inhibition, usual class: inhibitors; actives 0.13% (n = 410,000);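 further: loss of luciferase light is scored as toxicity; on the % scale 0 is the no-effect control and ±100 the full control effect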
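MLSMR compounds, 24 hr on cells at 37 deg C/5% CO2; luminescence after luciferase reagent (12 min RT). Inhibition counted as the undesired cytotoxic outcome.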
The depositor's hits bear a star; ? = inconclusive; / = no result shown. The call rests on the fitted dose curve; in most records, active means well fitted curve in the direction sought with a large enough effect; inconclusive means small, poorly fitted or top-dose-only effect, or another doubt; inactive means no such curve, though single readings can be large; an effect the other way counts as inactive or inconclusive. Potency means the concentration at half of the fitted maximal effect.

SMILES	GLP1R inv ag	GLP-1R agonist	BRCA1 expr act	HEK293 tox
CCOc1ccccc1C(=O)N1CCC(c2nc3ccccc3o2)CC1	5%	/	/	-5%
O=C(NC(=S)Nc1ccccc1[N+](=O)[O-])c1ccccc1Cl	-19%	16%	13µM*	?
CN1CCN(S(=O)(=O)c2ccc(NC(=O)COc3ccccc3Cl)cc2)CC1	2%	8%	2%	-14%
COc1ccc(N(CC(O)Cn2c3ccccc3c3ccccc32)S(=O)(=O)c2ccccc2)cc1 (centres undefined)	11µM*	-9%	-89%	10%
C=C(C)CNC(=S)N/N=C/c1ccc(N2CCOCC2)cc1	10µM*	22%	-19%	?
Cc1nonc1CC(=O)N1CCc2c([nH]c3ccccc23)C1c1ccccc1F (centres undefined)	?	9%	-19%	-9%
OC(CNCc1ccc(-c2ccccc2)cc1)c1ccccc1 (centres undefined)	10µM*	?	-21%	?
C/C=C/c1ccc(OCC(=O)OCc2csc(Nc3ccc(C)cc3)n2)c(OC)c1	-20%	0%	11µM*	15%
COCCNC(=O)c1ccc(CN2CCC(Cc3ccccc3)CC2)cc1	-18%	-5%	-2%	20%
O=C(NC(=S)N1CCCCCC1)c1ccccc1Cl	?	0%	-1%	5µM*
O=C(N/N=C/c1ccc(OC(F)F)cc1OC(F)F)NC1CCCCC1	4.5µM*	23%	-4%	-8%
COc1cc(NS(=O)(=O)c2ccc(OC)c(C)c2C)c(OC)cc1Cl	4µM*	2%	-64%	-22%
O=C(c1ccco1)N1CCN(c2nc(C3CC3)nc3c2nnn3Cc2ccccc2Cl)CC1	10µM*	7%	-68%	3%
CCSc1ncc(/C=N/Nc2ccccc2)n1C	3.5µM*	14%	38%	?
CCn1ncc(CN2CCC(C(=O)Nc3cccc(-c4cccc(F)c4)c3)CC2)c1C	5%	-3%	14%	5%
CCOC(=O)N1CCN(c2c(NCc3ccccc3Cl)c(=O)c2=O)CC1	?	-1%	-34%	-28%
CC(=O)N1CCN(C(=O)c2ccc(-c3ccccc3Cl)o2)CC1	12%	9%	11µM*	-1%
Cc1ccc2c(C(=O)CNC3=NCCS3)c(C)[nH]c2c1	/	/	-10%	/
CCOc1ccccc1Nc1nc2ccccc2c2nncn12	17%	/	/	-6%
CN[C@H]1C[C@H]2c3[nH]c4ccc(-c5ccc(OC)cc5)cc4c3CCN2C(=O)[C@H]1[C@H](C)O	5.6µM*	-5%	-71%	?
CCCC1CCc2c(sc(NC(=O)c3cccs3)c2C(N)=O)C1 (centres undefined)	16%	-11%	11µM*	4%
O=S(=O)(c1ccc(F)cc1)N1CCN(c2nc(-c3cccs3)nc3cc(Cl)ccc23)CC1	/	/	1%	/
O=C(COc1ccc2ccccc2c1)Nc1ccc(O)c(-c2nc3ccccc3o2)c1	/	/	-5%	/
COc1ccc(-c2nsc3c(N4CCCCC4)ncnc23)cc1	-72%	-7%	-81%	-2%
CC1CCC(C(O)(C(=O)c2ccccc2)c2ccccc2)C(=O)C1 (centres undefined)	-77%	-7%	-9%	1%
SMILES	GLP1R inv ag	GLP-1R agonist	BRCA1 expr act	HEK293 tox
O=C(NC1CC2CCCC(C1)N2C(=O)NC1CCCCC1)c1ccc(F)cc1 (centres undefined)	-3%	-5%	1%	5%
CCOc1ccc(-n2cc(-c3ccccc3)c3c(NCc4ccccc4)ncnc32)cc1	?	/	/	3%
COc1ccc(Nc2nc(N)c3ccccc3n2)c(OC)c1	4%	1%	3.5µM*	-7%
Cc1ccc(NS(=O)(=O)c2cccc(C(=O)NCC(c3ccco3)N3CCCC3)c2)cc1 (centres undefined)	?	-4%	-28%	-14%
Cc1ccc(-c2nc3ccccn3c2Nc2ccccc2C)o1	/	/	-5%	/
O=C(Cn1cc(C(F)(F)F)cc(Cl)c1=O)NCc1ccc(F)cc1	5%	4%	11µM*	-7%
CC1(C)SC(=S)N(/N=C/c2ccc(O)cc2)C1N(O)C(=O)Nc1ccc([N+](=O)[O-])cc1 (centres undefined)	2.8µM*	-22%	-36%	-28%
CCCN1CCN(C(=S)Nc2ccc3nc(N4CCN(CC)CC4)cc(C)c3c2)CC1	4µM*	10%	-31%	3.2µM*
COc1cc(CNC(=O)c2ccc3nc(CCc4ccccc4)oc3c2)cc(OC)c1OC	11µM*	/	/	2%
O=S(=O)(NC(=NCc1ccccc1)c1ccc(F)cc1)c1ccc(Cl)cc1	11µM*	-5%	-18%	-1%
Nc1nc(NCCO)nc(NC2CCCCC2)c1[N+](=O)[O-]	96%	?	-19%	-10%
O=C(CCc1ccccc1)Nc1cccc(NC(=O)CCc2ccccc2)c1	0%	6%	-1%	-26%
CCOCCn1c(=O)c2c(nc3n2CCCN3CCc2ccccc2)n(C)c1=O	0%	0%	3%	5%
CCCN1CNc2c(c(=O)[nH]c(=S)n2CCc2cccc(C)c2)C1	/	/	-21%	/
CC(C)(C)c1ccc(O)c(N=Cc2cccc([N+](=O)[O-])c2)c1	/	/	28%	/
CN(CC1COc2ccccc2O1)C(=S)NC1CCCCC1 (centres undefined)	5µM*	-2%	69%	-5%
O=C(NCCCc1ccccc1)c1cccc(Br)c1	?	3%	13µM*	2%
Cc1ccc(/C=N/N2CCN(c3ccccc3)CC2)cc1	8%	7%	13µM*	6%
CCN1CCN(c2cc(C)c3cc(NC(=S)N4CCN(c5ccccc5)CC4)ccc3n2)CC1	1.3µM*	8%	-23%	20%
CN(C)CC(=O)Nc1ccc(Oc2ccc(Cl)cc2)cc1	5µM*	15%	15%	9%
CCOc1ccccc1CNc1ncnc2c1nc1n2CCCC1	?	/	/	-6%
O=C(Nc1sc2c(c1C(=O)NCc1cccnc1)CCCC2)c1ccco1	0%	19%	0%	2%
O=C(Nc1ccc(Cl)c(Cl)c1)c1ccc(Cl)c(Cl)c1	15%	1%	29%	2%
Cc1ccc(-n2ncc(C(=O)Nc3cc(Cl)ccc3Cl)c2C2CCNCC2)cc1	7.1µM*	0%	-32%	0%
Clc1ccc(OCc2noc(-c3ccsc3)n2)c(Cl)c1	?	25%	3.5µM*	8%
O=C(Nc1ccc(F)cc1)c1cc(S(=O)(=O)Nc2ccc(F)cc2)cs1	10µM*	-17%	-46%	-30%
